From PubChem
DT40 TDP1 no CPT = qHTS for Inhibitors of human tyrosyl-DNA phosphodiesterase 1 (TDP1): qHTS in cells in absence of CPT. DT40 Tdp1-/- hTDP1 cells, no CPT, ATP luminescence, 48 h. actives 15% (n = 420,000). Potency, µM (series often up to 46.2 µM), hits mostly inhibitors; also: nearly all actives have a fitted effect of over 55% in size
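Luminescent ATP content (CellTiter-Glo) served as the growth readout. Knockout chicken DT40 cells expressing human TDP1 were exposed to compounds without camptothecin for a minimum 48 hr at 37 °C.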
TDP1 cell CPT = growth inhibition of DT40 Tdp1-/-;hTDP1 cells with camptothecin (screen for TDP1 inhibitors); chicken DT40 Tdp1-/-;hTDP1 cells + 20 nM CPT, ATP luminescence, 48 h; Potency, µM (doses to about 46.2 µM), hits mostly inhibitors; actives 12% (n = 420,000); also: nearly all actives have a fitted effect of over 55% in size
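Cell growth measured by CellTiter-Glo luminescence after a minimum 48 h, 37 C compound exposure with 20 nM CPT in Tdp1-knockout DT40 cells stably expressing hTDP1, seeded 400/well; qHTS titration format.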
KB-3-1 tox = KB-3-1 parental cell cytotoxicity; KB-3-1 viability, CellTiter-Glo ATP luminescence, 72 h; Potency, µM (top dose mostly 46.1 µM), actives largely listed as cytotoxic; actives 1.4% (n = 400,000); also: nearly all actives have a fitted effect of over 60% in size
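Luminescent ATP read-out (CellTiter-Glo) measures survival of drug-naive KB-3-1 cells after 72 h compound exposure at 37 °C. Titration series was screened from lowest to highest concentration, with DMSO vehicle plates as background controls.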
HT1080 IDH1KD tx = toxicity to HT-1080 IDH1 knockdown cells (counter line); HT-1080 IDH1 knockdown viability, ATP luminescence, 48 h; Potency, µM (series often up to 46.1 µM), actives largely listed as cytotoxic; actives 2% (n = 360,000)
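% activity derives from luminescence (CellTiter-Glo), normalised to DMSO and no-cell wells. HT-1080-IDH1KD cells, 750/well, had 48 h compound exposure at 37 °C.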
KB-V1 MDR tox = KB-V1 MDR subline cytotoxicity; KB-V1 MDR cells viability, CellTiter-Glo, 72 h; Potency, µM (doses to about 46.1 µM), usual class: cytotoxic; actives 3.4% (n = 400,000); also: nearly all actives have a fitted effect of over 60% in size
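Following 72 h at 37 degrees C with compound, KB-V1 cell viability was read by CellTiter-Glo luminescence, medium being phenol-red-free DMEM plus 10% FBS; concentration-response parameters came from normalized, curve-fitted qHTS data.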
HT1080-NT tox = kills 2HG-producing HT-1080-NT fibrosarcoma cells. Potency, µM (highest dose often 46.1 µM), hits mostly cytotoxic. HT-1080-NT fibrosarcoma viability, CellTiter-Glo ATP luminescence, 48 h. actives 1.6% (n = 360,000);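 also: NT is the 2HG producing partner of a matched IDH1 knockdown line; nearly all actives have a fitted effect of over 55% in size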
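750 cells/well, RPMI + 5% FBS; 2 h settle, compound pin-transfer, 48 h at 37 degrees C. CellTiter-Glo 10 min RT, luminescence. Normalized to DMSO and media-only wells.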
A number is an active result; – = inactive; ? = inconclusive; · = no result shown; ! = not active in a repeat; [ ] = dose if it differs, or a comment. Sampled rows, rich in hits. Any-hit rate of the full collection: about 19%. Calls follow the shape of the dose curve; as a rule, active = well fitted curve in the direction sought with a large enough effect; inconclusive = small, poorly fitted or top-dose-only effect, or another doubt; inactive = no such curve, though single readings can be large; an effect the other way counts as inactive or inconclusive.

SMILES	DT40 TDP1 no CPT	TDP1 cell CPT	KB-3-1 tox	HT1080 IDH1KD tx	KB-V1 MDR tox	HT1080-NT tox
OCCC1CN(Cc2cnc(-c3ccccc3)s2)CCN1C1CCCC1 (centres undefined)	–	–	–	–	?	–
CN(Cc1cccc(F)c1)C(=O)c1cccc(S(=O)(=O)N2CCN(Cc3ccccc3)CC2)c1	?	?	?	–	?	–
COc1ccc(/C=C/C(=O)C(C)(C)C)cc1OC	?	–	–	–	–	–
COc1ccc(N2CCN(c3oc(-c4ccc(COc5cccc(C)c5)o4)nc3C#N)CC2)cc1	?	?	–	·	–	·
COC(=O)c1sc2nc(CSc3nc4ccc(C)cc4[nH]3)[nH]c(=O)c2c1C	–	?	–	–	–	–
Cc1ccc(C2=NN(C(=O)CCl)C(c3cccs3)C2)o1 (centres undefined)	2.59µM	2.06µM	?	2.31µM	?	4.61µM
COc1ccc(-c2cc(NC=O)c3ncc(-c4ccc(OC)c(OC)c4)n3c2)cc1OC	4.1µM	5.2µM	?	?	?	?
COC(=O)N1C(=O)[C@@](c2ccccc2)(C(C)C)N1C(=O)OC	?	16.4µM	–	–	–	–
N#CC1(NC(=O)COC(=O)Cc2c[nH]c3ccccc23)CCCCC1	–	–	–	–	–	–
Cc1ccc(-n2nc3c(=O)n(CCCC(=O)NCc4cccc(F)c4)nc(C)c3c2C)cc1	15µM	?	–	–	–	–
Cc1cccc(C(=O)N(Cc2nc3ccccc3c(=O)[nH]2)C2CCCC2)c1	26µM	?	–	–	?	–
Brc1ccc(CSc2ccc3nnc(-c4cccnc4)n3n2)cc1	21µM	?	–	?	9.2µM	?
CCN(CC)CCOc1ccc(/C(=C(/Cl)c2ccccc2)c2ccccc2)cc1	23.1µM	23.1µM	?	18.4µM!	?	18.4µM
CC1(C(=O)NCc2ccc3c(c2)OCO3)CCN1C(=O)CCc1ccc(Cl)cc1Cl (centres undefined)	15µM	21µM	–	?	–	–
O=C(CNCc1cccnc1)Nc1cc(C(F)(F)F)ccc1N1CCOCC1	–	–	–	–	?	–
CN1CCN(c2nc(-c3cccnc3)nc3ccccc23)CC1	–	–	–	?	–	?
O=C(NC(=S)NC1CCC(O)CC1)c1ccco1 (centres undefined)	–	–	–	–	?	–
COc1ccc(CN(CC(=O)NCCc2ccccc2)C(=O)CCC(=O)Nc2cc(C)ccn2)cc1	–	–	–	–	?	–
O=C(Nc1cccc2c1CCCC2)c1cc(C2CCCCN2S(=O)(=O)c2cccs2)on1 (centres undefined)	23µM	16µM	–	–	–	–
CCC(c1nnnn1-c1ccc2c(c1)OCCO2)N1CCN(c2ccc(OC)cc2)CC1 (centres undefined)	?	21µM	?	–	16µM	–
CC(C)COC(=O)N1CCCCC1c1cc(C(=O)NC(C)C)no1 (centres undefined)	–	?	–	–	–	–
O=C(CSc1cn(CC(=O)N2CCCCC2)c2ccccc12)NCC1CCCO1 (centres undefined)	–	–	–	–	?	–
COc1ccc(C(=O)c2ccc(N(C)C)cc2)c(OC)c1	2.8µM	3.2µM	5.6µM	2.5µM	?	3.5µM
Cc1cc(C)n2c(Nc3ccccc3)c(-c3ccccc3)nc2n1	?	16µM	–	·	–	·
CCC(c1nnnn1-c1ccc2c(c1)OCCO2)N1CCN(c2cccc(C)c2C)CC1 (centres undefined)	18µM	?	?	?	–	?
SMILES	DT40 TDP1 no CPT	TDP1 cell CPT	KB-3-1 tox	HT1080 IDH1KD tx	KB-V1 MDR tox	HT1080-NT tox
CCOc1ccc(NC(=O)CN2C(=O)C3(SCC(=O)N3c3ccc(F)cc3)c3ccccc32)cc1 (centres undefined)	?	23µM	–	·	–	·
O=C(COC(=O)CNS(=O)(=O)c1ccccc1)Nc1ncc(Cl)cc1Cl	6.5µM	–	–	–	–	–
O=C(Cc1ccc(Br)cc1)NNC(=O)c1cccs1	–	–	–	–	–	–
COC(=O)[C@@H](CC(C)C)N(Cc1ccccc1)S(=O)(=O)N(Cc1ccccc1)[C@@H](CC(C)C)C(=O)OC	11µM!	21µM	?	–	?	–
CCC1CN(Cc2cccn2-c2ccccn2)Cc2cc(OC)ccc2O1 (centres undefined)	?	–[9.04 µM]	·	·	·	·
COc1cc(NC(=O)CN(C)CCOc2ccccc2)c(C)cc1[N+](=O)[O-]	?	?	–	–	–	–
OC(COCCC12CC3CC(CC(C3)C1)C2)CN1CCCC1 (centres undefined)	?	18.4µM	–	?	–	?
CCc1nc2ccc(C(=O)NCCCn3ccnc3)cn2c1N(C)C(=O)c1cccc(OC)c1	–	–	–	–	–	–
CC(C)c1c(C(=O)N/N=C/c2ccccc2OCc2c(F)cccc2Cl)nnn1-c1nonc1N	2.3µM	5.8µM	–	?	16µM	–
N[C@@]1(C(=O)O)CN[C@@H](C(=O)O)C1	–	–	·	·	·	·
CCCc1c(-c2cccc(Cl)c2)ncn1Cc1cccc(-c2ccccc2)c1	18.4µM	20.6µM	?	23.1µM	20.6µM	?
COc1cccc(C2C(C(=O)Nc3ccc(C)cc3C)=C(C)Nc3c(C(=O)Nc4cccc(C)c4)cnn32)c1OC (centres undefined)	–	–	·	·	·	·
COC(=O)CCCC[C@@H]1O[C@H](CCc2ccccc2)Cc2[nH]c(=S)[nH]c(=O)c21	?	–	–	–	–	–
Cc1nn(C)c(C(=O)NC(=S)Nc2ccccc2Br)c1Cl	–	–	?	–	–	–
Cc1cc(C)n2ncc(C(=O)Nc3ccccc3)c2n1	·	·	–	·	?	·
COCCNC(=O)c1ccc(CS(=O)(=O)c2cccc(C(F)(F)F)c2)o1	–	–	–	–	–	–
CC(C)(CCC(=S)N1CCOCC1)c1ccccc1	–	–	–	–	–	–
C#CCOc1c(Cl)cc(/C=N/NC(N)=S)cc1OCC	10µM	?	–	–	?	–
Cc1ccccc1OCC(=O)NCC(=O)OCc1ccc2ccccc2c1	16µM	?	–	·	–	·
CCC(C)Sc1nc2c(c(=O)[nH]1)C(c1cccs1)C1=C(CCCC1=O)N2 (centres undefined)	21µM	?	–	–	–	–
CCCCCn1cc2c(c1-c1ccc(Br)cc1)c(=O)n(C)c(=O)n2C	21µM	18µM	–	·	–	·
Nn1c(COc2cccc(Cl)c2)nc2ccccc2c1=O	–	–	–	–	–	–
COCCNC(=O)c1ccc(CS(=O)(=O)c2ccccc2)o1	16µM	18µM	–	–	–	–
